The text below walks through data of PubChem BioAssay (Tox21).

Each structure is given as a SMILES string. Calls of active or inactive are those of the source. The call rests on the fitted dose curve; in most records, active means well fitted inhibition curve with a large enough effect in the repeat runs (not every such curve was filed as active); inconclusive means weak or mixed curves; inactive means flat fitted curve, though single readings scatter.

Thyrotropin-releasing hormone receptor (Homo sapiens), sequence (P34981 whole entry, looked up): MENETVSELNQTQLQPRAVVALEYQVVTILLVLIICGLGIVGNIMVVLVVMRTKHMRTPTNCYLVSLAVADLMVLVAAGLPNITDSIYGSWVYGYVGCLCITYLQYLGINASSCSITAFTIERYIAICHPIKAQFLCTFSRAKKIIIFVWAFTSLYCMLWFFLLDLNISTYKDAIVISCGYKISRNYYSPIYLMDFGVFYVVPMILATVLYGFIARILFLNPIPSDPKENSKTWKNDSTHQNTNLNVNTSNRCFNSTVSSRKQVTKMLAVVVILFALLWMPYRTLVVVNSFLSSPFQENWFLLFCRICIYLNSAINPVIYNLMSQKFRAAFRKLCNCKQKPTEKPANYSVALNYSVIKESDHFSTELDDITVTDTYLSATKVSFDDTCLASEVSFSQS

This experiment has as its target Thyrotropin-releasing hormone receptor (Homo sapiens) (UniProt P34981). The experiment can be described thus: qHTS assay to identify small molecule antagonists of the thyrotropin-releasing hormone receptor (TRHR) signaling pathway (AID 1346877). To be noted: TRHR-HEK293, TRH-induced calcium fluorescence, antagonist mode; series mostly up to 51.3 µM. An excerpt: National Center for Advancing Translational Sciences [NCATS]
NIH Chemical Genomics Center [NCGC]
U.S. Environmental Protection Agency [EPA]
National Institutes of Environmental Health Sciences [NIEHS]
National Toxicology Program [NTP]
U.S. Food and Drug Administration [FDA]
Thyrotropin-releasing hormone (TRH) receptor (TRHR) is a G-protein-coupled receptor which binds the tripeptide thyrotropin releasing hormone. TRHR is found in the brain and, when bound by TRH, acts (through phospholipase C) to increase intracellular inositol trisphosphate. It plays a crucial role in the anterior pituitary where it controls the synthesis and secretion of thyroid stimulating hormone and prolactin. The TRHR-Hek293 assay is a cell-based assay, and it has the potential to screen G protein-coupled receptors. A compound/drug can either activate (agonist) or suppress (antagonist) GPCRs that can be monitored by levels of intracellular calcium. In this assay, the Tox21 10K compound library was screened to identify potential TRHR antagonists.
Tox21 Assay Protocol Summary:
The TRHR-Hek293 cells were dispensed at 1500cells/4uL/well in 1536-well black-clear bottom plates using a Multidrop dispenser. After the assay plates were incubated at a 37 C/5% CO2 incubator for 18 hours, 4 uL of Dye-Loading Solution was added to each well. The plates were incubated at 37 C for 2 hours. For agonist mode, 23 nL of compounds dissolved in DMSO, positive controls or DMSO only was transferred to the assay plate by a pin tool. The fluorescence intensity in the plates was measured using FDSS 7000EX kinetic plate reader for 3 min at 1 sec intervals. For antagonist mode, 23 nL of compounds dissolved in DMSO, positive controls or DMSO only was transferred to the assay plate by a pin tool. After 5 min incubation at room temperature, 1 uL of TRH was added on the top of the cell/compound mixtures to achieve a final agonist concentration of 1 nM. The fluorescence intensity in the plates was measured using FDSS 7000EX kinetic plate reader for 3 min at 1 sec intervals. Each test compound was measured at 15 concentrations and in triplicates.
A general note: qHTS replaces the single test concentration by a dilution series.
`CC(C)c1ccc(C=O)cc1`: the result was inactive.
As to `C=CCCCCCCCCC(=O)OCCCC`, the result was inactive.
Next, `O=C1CCCCO1`: “inactive”.
As for `CCCCOC(=O)[C@H](C)O`, the outcome was inactive.
Next, `N#Cc1ccccc1O`: “inactive”; `Cn1c(=O)c2c(ncn2CCO)n(C)c1=O`: “inactive”.
Next, `CC(=O)CC(=O)Nc1ccc(C)cc1C`: “inactive”.
Turning to `CCCC(=O)OCCC(C)CCC=C(C)C` (stereo not given), the outcome was inactive.
For `CCOc1cccc(N)c1` the value was “inactive”; for `O=C(CN1CCNCC1)NC1CCCCC1`, “inactive”.
Next, `CC(C)COC(=O)c1ccccc1`: “inactive”; `C/C=C(\C)C(=O)OCCc1ccccc1`: “inactive”.
Take `CCC(C)C(=O)OCCc1ccccc1` (stereo not given): the result was inactive.
Turning to `O=C(Cl)c1ccccc1[N+](=O)[O-]`, the result was inactive.
As to `CN(C)CCCO[C@@H]1[C@H]2OC(C)(C)O[C@H]2O[C@@H]1C(O)CO` (stereo not given in full), the result was inactive.
`C=CC(=O)OCC1CCCO1` (stereo not given): the outcome was inactive.
Next, `Cc1ccc(C(C)NC(=O)[C@@H](NC(=O)OC(C)C)C(C)C)cc1` (stereo not given in full): “inactive”; `CC(=O)CCc1ccc(OC(C)=O)cc1`: “inactive”; `CSc1cnccn1`: “inactive”.
In the case of `CO[Si](CCCn1c(=O)n(CCC[Si](OC)(OC)OC)c(=O)n(CCC[Si](OC)(OC)OC)c1=O)(OC)OC`, the outcome was inactive.
For `O=NN(CCCl)C(=O)NC1CCCCC1` the value was “inactive”.
As to `O=C(CCCl)NCCc1ccccc1`, the outcome was inactive.
For the compound `CC(C)OC(=O)CCC(=O)OC(C)C`, the result was inactive.
Next, `CN(C)C(C)(C)CO`: “inactive”.
Next, `CC1(C)Cc2cccc(N)c2O1`: “inactive”; `Cn1c(=O)c2[nH]c(Br)nc2n(C)c1=O`: “inactive”.
Next, `C=CCOC(=O)CCCCCC`: “inactive”; `CCCCCCCCCOC(=O)c1ccccc1C(=O)OCCCCCCCCC`: “inactive”.
For `Cc1ncc([N+](=O)[O-])n1CC(C)O` (stereo not given), the outcome was inactive.
For `O=C(CCCCC(=O)Nc1c(I)cc(I)c(C(=O)O)c1I)Nc1c(I)cc(I)c(C(=O)O)c1I` the value was “inactive”; for `O=C1NC(c2ccccc2)(c2ccccc2)C(=O)N1COP(=O)(O)O`, “inactive”.
For `CC1(C)[C@H]2CC[C@](C)(C2)[C@H]1O` the value was “inactive”; for `CCCCCC(C)O` (stereo not given), “inactive”; for `CC(=O)Nc1ccc(OC(=O)c2ccccc2OC(C)=O)cc1`, “inactive”.
For `Cc1cc(C)c(C(=O)O)c(C)c1` the value was “inactive”; for `COCCc1ccccn1`, “inactive”; for `O=C(O)[C@H](O)c1ccccc1`, “inactive”.
On to `CC(C)Cn1cnc2c1c(=O)n(C)c(=O)n2C`, for which the result was inactive.
Take `CC(S)C(C)S` (stereo not given): the result was inactive.
Consider `O/N=C/C=N/O`, for which the outcome was inactive.
